The results in this text go back to PubChem BioAssay (EPA / NIEHS).

The target of experiment [1] is Peroxisome proliferator-activated receptor gamma (Homo sapiens) (UniProt P37231). Description: OT_PPARg_PPARgSRC1_0480: Odyssey Thera (OT) 8-hour Protein-Complementation Assay for Peroxisome Proliferator-activated Receptor Gamma / SRC-1 Co-activator (AID 2283387; active means hit-call score of the fitted dose curve at least 0.9, where 1 is the maximum;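 further: nuclear to cytoplasmic split Venus YFP fluorescence ratio reporting PPARg SRC-1 interaction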). Summed up:
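Read-out: 488 nm N/C fluorescence ratio from complemented Venus YFP fragments, ≥350 cells per image, gain-of-signal fitted against DMSO baseline. Fusions of PPARg/SRC-1 with IFP1/IFP2 expressed transiently in HEK293T; compounds applied 8 h.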

Experiment [2] has the same target. Kind of experiment: OT_PPARg_PPARgSRC1_1440: Odyssey Thera (OT) 24-hour Protein-Complementation Assay for Peroxisome Proliferator-activated Receptor Gamma/ SRC-1 Co-activator (AID 2283388; active means hit-call score of the fitted dose curve at least 0.9, where 1 is the maximum;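 further: nuclear to cytoplasmic ratio of reconstituted Venus YFP fluorescence in fixed imaged cells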). Summed up:
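Cells carrying the PPARg/SRC-1 fragment-complementation reporter receive compound for 24 hours, are fixed and counterstained with Draq5, then imaged. Increased nuclear relative to cytoplasmic YFP fluorescence above DMSO baseline indicates binding activity.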

Read-out in experiment [3]: Tumor necrosis factor receptor superfamily member 6 (Homo sapiens) (UniProt P25445)
Kind of experiment: LTEA_HepaRG_FAS: Life Technologies and Expression Analysis (LTEA) Assay for Fas cell surface death receptor (FAS) using HepaRG (AID 2283447). Conditions: mRNA level, 48 h; actives raise or lower the signal. An outline of the steps: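 Differentiated HepaRG cells in serum-free induction medium were exposed 48 h to 8 half-log concentrations up to 100 uM in 0.5% DMSO, in duplicate. FAS mRNA was measured by qRT-PCR normalised to ACTB, GAPDH and POLR2A; bidirectional fit versus DMSO.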

Read-out in experiment [4]: Fatty acid synthase (Homo sapiens) (UniProt P49327)
Kind of experiment: LTEA_HepaRG_FASN: Life Technologies and Expression Analysis (LTEA) Assay for Fatty Acid Synthase (FASN) using HepaRG (AID 2283448).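 On AC50: differentiated human HepaRG liver cells in serum-free induction medium.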 Particulars: mRNA level, 48 h; actives raise or lower the signal. An outline of the steps: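 Transcript-level assay: HepaRG liver cells are treated for 48 h across an eight-point range topping at 100 uM, and FASN mRNA, normalized to three housekeeping genes, is compared with DMSO controls in both directions.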

Read-out in experiment [5]: Cyclin D2 (CCND2), CCND2 (gene 894)
Kind of experiment: LTEA_HepaRG_CCND2: Life Technologies and Expression Analysis (LTEA) Assay for Cyclin D2 (CCND2) using HepaRG (AID 2283449).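 Further: CCND2 transcript measured by TaqMan qRT-PCR and normalised to three housekeeping genes.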 Particulars: mRNA level, 48 h; actives raise or lower the signal. An outline of the steps:
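Chemicals in 0.5% DMSO, eight half-log concentrations from 100 uM top, were applied in duplicate for 48 h to human HepaRG cells in serum-free induction medium. CCND2 mRNA by TaqMan qRT-PCR, normalised to ACTB/GAPDH/POLR2A; bidirectional fit versus DMSO.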

Read-out in experiment [6]: Cyclin Dependent Kinase Inhibitor 1A (CDKN1A), CDKN1A (gene 1026)
Kind of experiment: LTEA_HepaRG_CDKN1A: Life Technologies and Expression Analysis (LTEA) Assay for Cyclin Dependent Kinase Inhibitor 1A (CDKN1A) using HepaRG (AID 2283450). Conditions: mRNA level, 48 h; actives raise or lower the signal. An outline of the steps: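 Gain or loss of CDKN1A transcript is scored by bidirectional fitting against 0.5% DMSO vehicle. Human HepaRG cultures receive chemicals for 48 h across an 8-point series peaking at 100 uM; expression comes from qRT-PCR.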

Read-out in experiment [7]: Cyclin D1 (CCND1), CCND1 (gene 595)
Kind of experiment: LTEA_HepaRG_CCND1: Life Technologies and Expression Analysis (LTEA) Assay for Cyclin D1 (CCND1) using HepaRG (AID 2283451).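 On AC50: differentiated human HepaRG liver cells in serum-free induction medium; TaqMan qRT-PCR transcript level normalised to ACTB GAPDH and POLR2A housekeeping genes.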 Conditions: mRNA level, 48 h; actives raise or lower the signal. An outline of the steps:
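Expression change is measured by qRT-PCR in HepaRG cells after 48 h treatment across eight concentrations topping at 100 uM, with duplicate wells and DMSO (0.5%) serving as baseline for bidirectional fitting.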

Read-out in experiment [8]: catalase (CAT), CAT (gene 847)
Kind of experiment: LTEA_HepaRG_CAT: Life Technologies and Expression Analysis (LTEA) Assay for catalase (CAT) using HepaRG (AID 2283452). Conditions: mRNA level, 48 h; actives raise or lower the signal. An outline of the steps:
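HepaRG cells in serum-free induction medium, 0.5% DMSO vehicle, exposed 48 h in duplicate over 8 half-log concentrations from 100 uM. CAT mRNA measured by qRT-PCR, normalized to ACTB, GAPDH, POLR2A; bidirectional fit versus DMSO.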

Read-out in experiment [9]: flavin-containing dimethylaniline monooxygenases 3 (FMO3), FMO3 (gene 2328)
Kind of experiment: LTEA_HepaRG_FMO3: Life Technologies and Expression Analysis (LTEA) Assay for flavin-containing dimethylaniline monooxygenases 3 (FMO3) using HepaRG (AID 2283453).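 On AC50: differentiated human HepaRG liver cells in serum-free induction medium; FMO3 transcript by TaqMan qRT-PCR normalized to ACTB GAPDH and POLR2A.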 Particulars: mRNA level, 48 h; actives raise or lower the signal. Summed up:
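HepaRG, 48 h exposure, 8-pt half-log series from 100 uM, 0.5% DMSO vehicle, duplicates; FMO3 transcript by Fluidigm TaqMan qRT-PCR, housekeeping-normalized; gain/loss fit vs DMSO.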

Read-out in experiment [10]: Cytochrome P450 (CYP1A1), CYP1A1 (gene 1543)
Kind of experiment: LTEA_HepaRG_CYP1A1: Life Technologies and Expression Analysis (LTEA) Assay for Cytochrome P450 (CYP1A1) using HepaRG (AID 2283454). Particulars: mRNA level, 48 h; actives raise or lower the signal. Summed up: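 Using HepaRG cultures with 0.5% DMSO as vehicle, eight-concentration exposures (max 100 uM) lasted 48 h. Transcript levels were measured by TaqMan qRT-PCR and normalized to ACTB, GAPDH and POLR2A.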

Read-out in experiment [11]: CFLAR gene, CFLAR (gene 8837)
Description: LTEA_HepaRG_CFLAR: Life Technologies and Expression Analysis (LTEA) Assay for CFLAR gene using HepaRG (AID 2283455). Particulars: mRNA level, 48 h; actives raise or lower the signal. An outline of the steps:
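Differentiated HepaRG cells in serum-free induction medium were exposed 48 h in duplicate to eight half-log concentrations up to 100 uM in 0.5% DMSO; mRNA measured by TaqMan qRT-PCR, normalized to ACTB, GAPDH, POLR2A; bidirectional fitting versus DMSO.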

Read-out in experiment [12]: Forkhead box O1 (FOXO1), FOXO1 (gene 2308)
Kind of experiment: LTEA_HepaRG_FOXO1: Life Technologies and Expression Analysis (LTEA) Assay for Forkhead box O1 (FOXO1) using HepaRG (AID 2283456). Particulars: mRNA level, 48 h; actives raise or lower the signal. An outline of the steps:
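Differentiated HepaRG cells, in serum-free induction medium with 0.5% DMSO, exposed 48 h in duplicate to 8-point half-log series from 100 uM. FOXO1 mRNA measured by TaqMan qRT-PCR, normalized to ACTB, GAPDH, POLR2A; bidirectional fit versus DMSO.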

A short description of experiment [13]: CEETOX_H295R_11DCORT: CeeTox H295R High-throughput Steroidogenesis Assay for 11-Deoxycortisol (11DCORT) (AID 2283432). Conditions: actives raise or lower the signal. Summed up: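 H295R cells; 10 uM forskolin prestim 48 h; compound in 0.1% DMSO 48 h; media extracted with MTBE; 11-deoxycortisol by LC-MS/MS, 7-point standard curve; gain/loss vs DMSO baseline; viability by MTT in same wells.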

Experiment [14] can be described thus: CEETOX_H295R_OHPREG: CeeTox H295R High-throughput Steroidogenesis Assay for OH-Pregnenolone (OHPREG) (AID 2283434). Particulars: actives raise or lower the signal. An outline of the steps:
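H295R cells pre-stimulated 48 h with 10 uM forskolin, then exposed 48 h to chemical in 0.1% DMSO. 17alpha-hydroxypregnenolone in medium quantified by MTBE extraction and HPLC-MS/MS; bidirectional fit versus DMSO, viability checked by MTT.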

Experiment [15] in a line: CEETOX_H295R_ANDR: CeeTox H295R High-throughput Steroidogenesis Assay for Androstenedione (ANDR) (AID 2283436). Particulars: actives raise or lower the signal. Summed up: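 H295R cells, following OECD 456 with minor changes, exposed to chemicals for 48 h. Androstenedione in the medium was quantified by HPLC-MS/MS after MTBE extraction. Fitting was bidirectional versus DMSO; chemicals were diluted until MTT viability was ≥70%.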

Experiment [16] is described as follows: CEETOX_H295R_CORTIC: CeeTox H295R High-throughput Steroidogenesis Assay for Corticosterone (CORTIC) (AID 2283437).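 Further: corticosterone secreted into medium quantified by mass spectrometry.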 Conditions: actives raise or lower the signal. An outline of the steps: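 H295R adrenal cells prestimulated 48 hours with 10 uM forskolin, then exposed 48 hours to chemical in 0.1% DMSO. Corticosterone in medium measured by HPLC-MS/MS after MTBE extraction; MTT viability in the same wells; bidirectional fit versus DMSO.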

A short description of experiment [17]: CEETOX_H295R_CORTISOL: CeeTox H295R High-throughput Steroidogenesis Assay for Cortisol (AID 2283438).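 Further: cortisol secreted into medium quantified by LC-MS/MS.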 Particulars: actives raise or lower the signal. Summed up: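 Human adrenocortical H295R cells (passage ≤10) received test chemicals for 48 h after forskolin priming. Secreted cortisol was measured by LC-MS/MS.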
The nature of experiment [18]: CEETOX_H295R_DOC: CeeTox H295R High-throughput Steroidogenesis Assay for DOC (AID 2283439). Conditions: actives raise or lower the signal. Summed up:
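Secreted DOC was quantified from H295R media by HPLC-MS/MS after 48 h chemical exposure following 48 h forskolin (10 uM) prestimulation. Values were fitted in both directions relative to DMSO, the negative control and baseline.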

The nature of experiment [19]: CEETOX_H295R_PROG: CeeTox H295R High-throughput Steroidogenesis Assay for Progesterone (PROG) (AID 2283442). Particulars: actives raise or lower the signal. An outline of the steps: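 Measured analyte is progesterone secreted by H295R cells at 48 h of chemical treatment, following 10 uM forskolin priming. Quantitation used HPLC-MS/MS against a 7-point standard curve; cytotoxicity was checked by MTT absorbance.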

The nature of experiment [20]: CEETOX_H295R_TESTO: CeeTox H295R High-throughput Steroidogenesis Assay for Testosterone (TESTO) (AID 2283457). Particulars: actives raise or lower the signal. An outline of the steps: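 Steroidogenesis in H295R cells following OECD 456 with minor changes; 48 h exposure. Medium testosterone by HPLC-MS/MS, DMSO as baseline, with MTT viability run in parallel.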

Inconclusive results are not listed. The source made the active and inactive calls. How the source made its calls, unless noted: active means hit-call score of the fitted dose curve at least 0.9, where 1 is the maximum; inactive means score below 0.9.

Peroxisome proliferator-activated receptor gamma (Homo sapiens), sequence (P37231 whole entry, looked up, the tested form may be a part): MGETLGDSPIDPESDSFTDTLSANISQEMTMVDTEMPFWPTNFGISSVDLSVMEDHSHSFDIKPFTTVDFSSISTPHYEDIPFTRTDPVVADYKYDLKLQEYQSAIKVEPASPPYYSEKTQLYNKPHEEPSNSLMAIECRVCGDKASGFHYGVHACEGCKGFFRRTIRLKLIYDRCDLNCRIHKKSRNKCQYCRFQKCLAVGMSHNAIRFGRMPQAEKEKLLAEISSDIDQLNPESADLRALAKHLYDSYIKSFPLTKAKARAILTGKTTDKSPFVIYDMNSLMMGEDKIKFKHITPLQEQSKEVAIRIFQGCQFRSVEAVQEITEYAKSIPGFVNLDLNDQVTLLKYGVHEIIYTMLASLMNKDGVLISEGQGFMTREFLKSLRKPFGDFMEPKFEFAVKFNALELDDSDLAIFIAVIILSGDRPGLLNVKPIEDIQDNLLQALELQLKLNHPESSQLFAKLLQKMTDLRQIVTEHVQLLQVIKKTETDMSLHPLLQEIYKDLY
Fatty acid synthase (Homo sapiens), sequence (P49327 whole entry, looked up): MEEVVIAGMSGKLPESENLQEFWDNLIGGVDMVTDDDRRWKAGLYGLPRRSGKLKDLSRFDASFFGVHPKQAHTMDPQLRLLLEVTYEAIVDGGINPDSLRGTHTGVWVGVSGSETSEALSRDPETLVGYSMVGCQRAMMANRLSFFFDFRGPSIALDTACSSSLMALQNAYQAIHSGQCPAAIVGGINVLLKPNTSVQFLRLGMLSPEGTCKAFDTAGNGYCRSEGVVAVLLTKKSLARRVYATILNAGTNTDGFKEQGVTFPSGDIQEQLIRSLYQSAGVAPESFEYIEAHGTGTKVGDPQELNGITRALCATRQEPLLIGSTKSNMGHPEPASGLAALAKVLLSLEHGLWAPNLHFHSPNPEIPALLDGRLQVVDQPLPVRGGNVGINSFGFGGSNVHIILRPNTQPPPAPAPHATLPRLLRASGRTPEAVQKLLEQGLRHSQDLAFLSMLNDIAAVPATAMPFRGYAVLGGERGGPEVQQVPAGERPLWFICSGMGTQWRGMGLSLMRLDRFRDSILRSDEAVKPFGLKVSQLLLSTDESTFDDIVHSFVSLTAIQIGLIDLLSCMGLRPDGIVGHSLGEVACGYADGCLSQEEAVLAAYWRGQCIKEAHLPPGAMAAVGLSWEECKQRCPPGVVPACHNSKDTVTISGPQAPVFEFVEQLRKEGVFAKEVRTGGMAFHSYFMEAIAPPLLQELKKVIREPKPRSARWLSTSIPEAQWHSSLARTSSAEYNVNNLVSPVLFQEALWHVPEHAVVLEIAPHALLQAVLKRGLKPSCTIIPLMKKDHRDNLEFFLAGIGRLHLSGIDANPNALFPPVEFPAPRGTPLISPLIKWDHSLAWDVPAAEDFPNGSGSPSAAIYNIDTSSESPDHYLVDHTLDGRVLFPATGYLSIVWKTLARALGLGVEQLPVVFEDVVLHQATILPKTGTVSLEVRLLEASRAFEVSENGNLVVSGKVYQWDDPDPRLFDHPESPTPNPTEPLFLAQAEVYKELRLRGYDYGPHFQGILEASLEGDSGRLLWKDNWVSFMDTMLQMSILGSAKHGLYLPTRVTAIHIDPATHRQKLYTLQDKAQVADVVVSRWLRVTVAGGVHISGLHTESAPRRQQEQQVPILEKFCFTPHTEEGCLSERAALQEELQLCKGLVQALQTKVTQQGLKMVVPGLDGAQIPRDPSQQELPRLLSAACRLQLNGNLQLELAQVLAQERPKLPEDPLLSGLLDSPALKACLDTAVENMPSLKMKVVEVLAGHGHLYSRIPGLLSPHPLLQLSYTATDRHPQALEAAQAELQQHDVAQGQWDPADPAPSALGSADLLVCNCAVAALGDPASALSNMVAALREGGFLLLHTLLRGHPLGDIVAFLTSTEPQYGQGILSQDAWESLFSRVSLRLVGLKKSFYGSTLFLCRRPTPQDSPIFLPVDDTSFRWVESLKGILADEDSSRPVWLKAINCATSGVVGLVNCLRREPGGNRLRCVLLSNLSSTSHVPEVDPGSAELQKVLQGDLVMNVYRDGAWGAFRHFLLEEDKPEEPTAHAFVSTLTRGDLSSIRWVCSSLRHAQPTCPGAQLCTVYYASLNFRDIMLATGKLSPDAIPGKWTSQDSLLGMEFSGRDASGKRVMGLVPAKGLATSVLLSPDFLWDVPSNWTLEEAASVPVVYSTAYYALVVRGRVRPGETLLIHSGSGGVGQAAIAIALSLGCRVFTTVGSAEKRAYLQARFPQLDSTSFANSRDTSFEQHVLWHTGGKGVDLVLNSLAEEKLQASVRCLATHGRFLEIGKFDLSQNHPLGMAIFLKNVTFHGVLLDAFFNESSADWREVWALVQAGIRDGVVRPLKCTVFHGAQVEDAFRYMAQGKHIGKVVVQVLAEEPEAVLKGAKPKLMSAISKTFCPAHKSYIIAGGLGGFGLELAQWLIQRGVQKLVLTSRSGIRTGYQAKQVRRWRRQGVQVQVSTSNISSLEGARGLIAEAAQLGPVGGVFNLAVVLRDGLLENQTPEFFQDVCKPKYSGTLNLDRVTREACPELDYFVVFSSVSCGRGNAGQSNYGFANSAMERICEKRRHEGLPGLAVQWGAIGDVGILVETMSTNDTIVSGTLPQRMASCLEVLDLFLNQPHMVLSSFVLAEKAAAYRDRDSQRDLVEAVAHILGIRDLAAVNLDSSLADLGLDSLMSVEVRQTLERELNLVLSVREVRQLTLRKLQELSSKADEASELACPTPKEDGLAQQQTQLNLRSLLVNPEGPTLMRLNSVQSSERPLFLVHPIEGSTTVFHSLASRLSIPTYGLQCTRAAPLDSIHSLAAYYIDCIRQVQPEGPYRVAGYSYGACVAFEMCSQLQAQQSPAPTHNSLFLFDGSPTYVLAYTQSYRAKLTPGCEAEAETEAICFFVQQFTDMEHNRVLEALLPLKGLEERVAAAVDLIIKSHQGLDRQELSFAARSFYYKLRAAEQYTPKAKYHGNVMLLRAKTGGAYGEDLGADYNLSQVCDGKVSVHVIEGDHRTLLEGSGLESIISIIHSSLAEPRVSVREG

For the molecule `CNC(=O)ON=CC(C)(C)SC`, the call in experiment [1], in [2], in experiment [3], in experiment [4], in experiment [5] and in [6] was inactive. The result in experiment [7], in experiment [8], in experiment [9], in experiment [10], in experiment [11] and in experiment [12] was inactive.

For orientation: AC50 means the concentration at which the activity in the assay is half-maximal. For `N#Cc1cc(Br)c(O)c(Br)c1`, the molecule was classed as inactive in [1], in experiment [2], in [3] and in experiment [5]. Also, the AC50 in [4] was 8.13 µM (active); in experiment [7] it was 10.4 µM (active); in [8], 9.54 µM (active); in experiment [9], 12.7 µM (active); in [10], 73.6 µM (active); in experiment [11] it was 10 µM (active). For the same molecule, the AC50 in [12] was 40 µM (active).

With `Cc1cc(Cl)ccc1OCC(=O)O`, the molecule was called inactive in [1], in experiment [2], in experiment [13], in experiment [14], in [15] and in experiment [16]. Also, the molecule was classed as inactive in experiment [17], in experiment [18], in experiment [19], in experiment [3], in experiment [4] and in [6]. The call in experiment [7], in [8], in [9], in experiment [11], in [12] and in [20] was inactive. The AC50 in experiment [10] is 50 µM (active).

For the molecule `COP(=S)(OC)Oc1nc(Cl)c(Cl)cc1Cl`, the call in [1], in experiment [2], in experiment [16], in experiment [17], in [18] and in experiment [3] was inactive. Also, the molecule was classed as inactive in [4], in [5], in experiment [7], in [8], in [9] and in experiment [11]. For the same molecule, the molecule was classed as inactive in experiment [12]. For the same molecule, the AC50 in experiment [10] is 80.5 µM (active).

`CCNc1nc(Cl)nc(NC(C)C)n1`: the molecule was classed as inactive in experiment [1], in [2], in [13], in experiment [14], in experiment [16] and in [17]. Besides, the call in experiment [18], in experiment [19], in experiment [3], in experiment [4], in experiment [7] and in experiment [8] was inactive. For the same molecule, the result in experiment [9], in experiment [11] and in [12] was inactive. In addition, the concentration at half-maximal activity (AC50) in experiment [10] was 40.5 µM (active).

Consider `CCOc1cc(Oc2ccc(C(F)(F)F)cc2Cl)ccc1[N+](=O)[O-]`, for which the molecule was called inactive in [1], in experiment [2], in [13], in experiment [14], in [16] and in [17]. For the same molecule, the outcome in experiment [18], in experiment [19], in experiment [6], in [7], in experiment [11] and in experiment [12] was inactive. Also, the AC50 in [3] was 14.4 µM (active); in experiment [4] it was 32 µM (active); in experiment [8], 36.2 µM (active); in experiment [9], 50 µM (active); in experiment [10], 9.84 µM (active).
